# Laboratory results from PubChem BioAssay.
# Assay: probe aWnt5a binding to arrayed compounds – biochemical, biotinylated probe, 635/667 nm fluorescence, primary screen (AID 1113);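 also: score merges 667 nm fluorescence intensity with signal-to-noise per printed feature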
# Conditions: small-molecule microarray, higher = more signal
row,SMILES,composite z-score
1,COc1cc2c(cc1O)C=[N+](Cc1cccc(OC(F)(F)F)c1)CC2,-0.158
2,CCOC(=O)C=Cc1cc([N+](=O)[O-])ccc1O,-0.124
3,N#Cc1ccc(NN2C(C(O)c3c(F)cccc3Cl)C=CC3C(=O)N(c4ccccc4)C(=O)C32)cc1 (stereo unspecified),0.0724
4,O=C1O[C@H](c2ccccc2)[C@H](c2ccccc2)N2[C@H]1[C@@H](C(=O)NC[C@H](O)c1ccccc1)[C@]1(C(=O)Nc3ccccc31)[C@H]2c1ccc(OCCO)cc1,-0.0882
5,O=C1c2ccccc2[C@](Cc2ccccc2I)(C(=O)NC2CC2)[C@H](c2ccc(CO)cc2)N1C1CCCCC1,-0.176
6,CC(C)C[C@@H]1NC(=O)[C@@H]2C[C@H](C(=O)NCCCCCN)[C@H](c3cccc(OCCO)c3)N2C1=O,-0.0896
7,CCCCCN1CC=CC23O[C@@H]4/C=C\CCCOC(=O)C4[C@H]2C(=O)N(C(CO)C(C)C)[C@@H]3C1=O (stereo partly specified),-0.0107
8,O=C(NCc1ccc(F)cc1)[C@H]1C[C@H]2C(=O)N[C@@H](Cc3ccccc3)C(=O)N2[C@H]1c1ccc(O)cc1,-0.148
9,COCC(=C=CC[C@@H](O)c1ccccc1OCCO)C[C@@H](O)c1cc(Cl)cc(Cl)c1O,-0.126
10,COCCOC(=O)N1C(=O)[C@@]2(c3cc(C#CC4=CCCCC4)ccc31)[C@H](C(N)=O)[C@H]1C(=O)O[C@H](c3ccccc3)[C@H](c3ccccc3)N1[C@@H]2c1ccc(OCCO)cc1,-0.124
11,O=C1OCCC/C=C\[C@H]2OC34C=CCN(Cn5nnc6ccccc65)C(=O)[C@H]3N(CCO)C(=O)[C@@H]4C12 (stereo partly specified),-0.187
12,C=CCOC(=O)[C@H]1[C@@H]2C(=O)O[C@@H](c3ccccc3)[C@@H](c3ccccc3)N2[C@@H](c2ccc(OCCOC(=O)[C@@H]3C[C@@H]4C(=O)N5CCC[C@H]5C(=O)N4[C@@H]3c3cccc(OCCO)c3)cc2)[C@]12C(=O)Nc1ccccc12,0.0079
13,CCCCCCC#C[Si](O[C@H](c1ccccc1)c1cn([C@H](CO)Cc2ccccc2)nn1)(C(C)C)C(C)C,-0.096
14,COc1ccc([Si](C)(C)[C@H]2[C@H](CC(=O)N3CCC[C@H]3CO)O[C@@]3(C(=O)N(Cc4cccc(N5C(=O)c6cccc7cccc5c67)c4)c4ccccc43)[C@@H]2C)cc1,0.0775
15,CC(C)C[C@@H]1NC(=O)[C@H]2C[C@@H](C(=O)NCCCCCCN(C)C)[C@@H](c3ccc(O)cc3)N2C1=O,-0.0337
16,CN1C(=O)C2C=CC(C(O)C3CC=CCC3)N(NC(=O)OC(C)(C)C)C2C1=O (stereo unspecified),-0.0539
17,O=C1OCCC/C=C\[C@H]2OC34C=CCN(CCN5CCOCC5)C(=O)[C@H]3N(CCCO)C(=O)[C@@H]4C12 (stereo partly specified),-0.18
18,Cc1ccc(S[C@]2(C(=O)NCC(F)(F)F)CC(=O)N(C(C)C)[C@@H]2c2ccc(CO)cc2I)cc1,-0.101

row,SMILES,composite z-score
1,CCCCCN1CC=CC23O[C@@H]4/C=C\CCCOC(=O)C4[C@H]2C(=O)N(CCCO)[C@@H]3C1=O (stereo partly specified),-0.128
2,CN(C)C(=O)[C@]1(Cc2ccccc2N=[N+]=[N-])N=C(c2ccc(OCCCO)cc2)O[C@@H]1c1ccccc1,-0.329
3,COCCOC(=O)N1C(=O)[C@@]2(c3cc(C#CC4=CCCCC4)ccc31)[C@H](C(=O)Nc1nc3ccccc3s1)[C@H]1C(=O)O[C@H](c3ccccc3)[C@H](c3ccccc3)N1[C@@H]2c1ccccc1OCCO,0.332
4,CN1C(=O)C2C=CC(C(O)c3cccs3)N(Nc3ccccc3)C2C1=O (stereo unspecified),0.211
5,CCc1oc(CC[C@@H](CO)NC(=O)NCCn2cc(C3(O)CCCCC3)nn2)c(C(=O)OC)c1C(=O)OC,0.048
6,C=C[C@H](COC(C)=O)N(C(=O)OC(C)(C)C)S(=O)(=O)c1ccc(Br)cc1,0.205
7,C[N+](C)(C)CCCCNC(=O)[C@H]1C[C@H]2C(=O)N[C@@H](Cc3ccccc3)C(=O)N2[C@H]1c1ccc(O)cc1,-0.0944
8,CCOC(=O)[C@H]1C/C=C/C[C@H](C(=O)OCC)C(=O)O[C@H]2[C@@H](OC)O[C@H](CO)[C@@H](OC(=O)Nc3cccc(F)c3)[C@@H]2OC1=O,-0.0243
9,NCCCCCNC(=O)[C@@H]1C[C@@H]2C(=O)N[C@@H](Cc3ccccc3)C(=O)N2[C@@H]1c1cccc(OCCO)c1,0.404
10,C=CCOC(=O)[C@H]1[C@@H]2C(=O)O[C@@H](c3ccccc3)[C@@H](c3ccccc3)N2[C@@H](c2ccc(OCCOC(=O)[C@@H]3C[C@@H]4C(=O)N[C@@H](CCCCN(C)C)C(=O)N4[C@@H]3c3ccc(O)cc3)cc2)[C@]12C(=O)Nc1ccc(I)cc12,-0.113
11,CC(C)C[C@H]1NC(=O)[C@@]23C(=O)N[C@@H](Cc4ccccc4)C2[C@H](C)[C@@]2(C)O[C@H]2C3/C=C/C/C=C\CNC(=O)[C@H](Cc2ccccc2)NC1=O (stereo partly specified),-0.0735
12,CCOC(=O)[C@H]1CC=C2CC1C(=O)N1CCC[C@@H]1[C@@H]2O[Si](C)(C)C(C)(C)C (stereo partly specified),-0.237
13,COc1ccc([Si](C)(C)[C@H]2[C@H](CC(=O)N3Cc4ccccc4C[C@H]3CO)O[C@@]3(C(=O)N(Cc4ccc(N5CCC5=O)cc4)c4ccccc43)[C@@H]2C)cc1,0.0158
14,O=C1C2C=CC(C(O)C(c3ccccc3)c3ccccc3)N(n3cnnc3)C2C(=O)N1Cc1ccccc1 (stereo unspecified),0.07
15,O=C(O)[C@@]1(CCS(=O)(=O)c2ccccc2)COC(c2ccc(OCCCO)cc2)=N1,-0.129
16,C[C@]1(C(=O)NC2CC2)c2ccccc2C(=O)N(Cc2cc(C(F)(F)F)cc(C(F)(F)F)c2)[C@H]1c1ccc(CO)cc1,-0.0478
17,CCCC[C@@H]1C[C@H]1[C@@H](NC(=O)c1ccco1)c1ccc(C(=O)OC)cc1,-0.027
18,O=C1O[C@H](c2ccccc2)[C@H](c2ccccc2)N2[C@H]1[C@@H](C(=O)Nc1nc3ccccc3s1)[C@]1(C(=O)Nc3ccc(C#CCCO)cc31)[C@H]2c1ccc(OCCO)cc1,0.0927
